Laboratory results: PubChem BioAssay (NCI)
Compounds without any hit were thinned out: in the full panel of roughly 83,000, 20% have a hit.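 Results are percent growth after 48 hours of single-concentration exposure. 100 means growth as in untreated cells, lower positive values show inhibition; negative values down to -100 show cell death.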 Active and inactive are the calls of the source. How the source made its calls: active means growth percent below 10; inactive means the rest.

Tests used:
Assay in all cases: NCI-60 one-dose screen, 48 h (100 = growth as untreated, 0 = no growth, -100 = all killed)
Conditions in all cases: 10 µM unless noted
HCT-15 colon = tested on: HCT-15 colon
HT29 colon = tested on: HT29 colon
SNB-75 CNS = tested on: SNB-75 CNS
SNB-19 CNS = tested on: SNB-19 CNS
U251 CNS = tested on: U251 CNS
PC-3 prostate = tested on: PC-3 prostate
SK-MEL-5 melanoma = tested on: SK-MEL-5 melanoma
UACC-62 melanoma = tested on: UACC-62 melanoma
LOX IMVI melanoma = tested on: LOX IMVI melanoma
SK-MEL-28 melanoma = tested on: SK-MEL-28 melanoma
SK-MEL-2 melanoma = tested on: SK-MEL-2 melanoma
EKVX NSCLC = tested on: EKVX NSCLC
SN12C renal = tested on: SN12C renal
UO-31 renal = tested on: UO-31 renal
TK-10 renal = tested on: TK-10 renal
ACHN renal = tested on: ACHN renal
CAKI-1 renal = tested on: CAKI-1 renal
A498 renal = tested on: A498 renal
CCRF-CEM leukemia = tested on: CCRF-CEM leukemia
MOLT-4 leukemia = tested on: MOLT-4 leukemia

Measured: growth

FC(F)(F)c1cc2c(Cl)ncnc2n1CCC1CCOCC1
active: HCT-15 colon -37.7% | SNB-75 CNS -91.1% | SNB-19 CNS -99% | U251 CNS -14.4% | PC-3 prostate 2.75% | SK-MEL-5 melanoma -83.7% | UACC-62 melanoma -34.5% | LOX IMVI melanoma -97% | SK-MEL-28 melanoma -0.403% | SK-MEL-2 melanoma -91.2% | UO-31 renal -92.9% | ACHN renal -44.2% | CCRF-CEM leukemia -14.5% | MOLT-4 leukemia -38.4%
inactive: HT29 colon 48.5% | EKVX NSCLC 77% | SN12C renal 40.7% | TK-10 renal 98.3% | CAKI-1 renal 80.3% | A498 renal 97.8%

Cc1nc(N)ncc1-c1ccc2ncnc(N3CCc4cc(F)c(Cl)cc43)c2c1
active: TK-10 renal 5.99%
inactive: HCT-15 colon 55.5% | HT29 colon 67.2% | SNB-75 CNS 15.7% | SNB-19 CNS 68.3% | U251 CNS 67% | PC-3 prostate 54.4% | SK-MEL-5 melanoma 77.1% | UACC-62 melanoma 71.8% | LOX IMVI melanoma 60.9% | SK-MEL-28 melanoma 107% | SK-MEL-2 melanoma 100% | EKVX NSCLC 20.3% | SN12C renal 54.9% | UO-31 renal 27.6% | ACHN renal 27.2% | CAKI-1 renal 14.1% | A498 renal 25.3% | CCRF-CEM leukemia 77.8% | MOLT-4 leukemia 11.1%

CC1=C(C(=O)OCc2ccccc2)C(c2ccc(N(C)C)cc2)n2c(nc3ccccc32)N1 (stereo not given)
inactive: HCT-15 colon 71.4% | HT29 colon 100% | SNB-75 CNS 61.2% | SNB-19 CNS 86.2% | U251 CNS 90.4% | PC-3 prostate 80.8% | SK-MEL-5 melanoma 71.7% | UACC-62 melanoma 42% | LOX IMVI melanoma 75.7% | SK-MEL-28 melanoma 79.9% | SK-MEL-2 melanoma 96.5% | EKVX NSCLC 46% | SN12C renal 98.2% | UO-31 renal 61.1% | TK-10 renal 99.4% | ACHN renal 88.5% | CAKI-1 renal 55.6% | A498 renal 74.5% | CCRF-CEM leukemia 105% | MOLT-4 leukemia 100%

CCOC(=O)c1ccc(NC(=S)NC(=O)c2ccc(NC(=O)C(C)C)cc2OC)cc1
active: SK-MEL-5 melanoma -69% | CCRF-CEM leukemia 9.79% | MOLT-4 leukemia -60.3%
inactive: HCT-15 colon 23.6% | HT29 colon 68.2% | SNB-75 CNS 51.1% | SNB-19 CNS 57.7% | U251 CNS 63.4% | PC-3 prostate 18% | UACC-62 melanoma 30.2% | LOX IMVI melanoma 45.6% | SK-MEL-28 melanoma 50.8% | SK-MEL-2 melanoma 48.5% | EKVX NSCLC 36.1% | SN12C renal 73.8% | UO-31 renal 51.7% | TK-10 renal 85.7% | ACHN renal 64.6% | CAKI-1 renal 53.7% | A498 renal 86.7%

N#C/C(=C1/C(=O)Nc2ccccc21)c1nnc(NC(=O)c2ccc(-n3c(=O)[nH]c4ccccc4c3=O)cc2)s1
inactive: HCT-15 colon 14.8% | HT29 colon 26.9% | SNB-75 CNS 79.5% | SNB-19 CNS 51.1% | U251 CNS 37.5% | PC-3 prostate 31.8% | SK-MEL-5 melanoma 10.3% | UACC-62 melanoma 42% | SK-MEL-28 melanoma 34.4% | SK-MEL-2 melanoma 57.7% | EKVX NSCLC 38.9% | SN12C renal 33.1% | UO-31 renal 29.5% | TK-10 renal 84.3% | ACHN renal 28.2% | CAKI-1 renal 49.2% | A498 renal 133%
active: LOX IMVI melanoma 0.591% | CCRF-CEM leukemia 7.74% | MOLT-4 leukemia 0.108%

COc1cc(C2CC(c3ccc(C(F)(F)F)cc3)=Nc3c(N)nc(N)nc3N2)ccc1Oc1nc(Nc2ccc(F)cc2)nc(N(C)C)n1 (stereo not given)
inactive: HCT-15 colon 18.5% | SNB-75 CNS 46.6% | SNB-19 CNS 49.3% | U251 CNS 41.4% | PC-3 prostate 30.7% | SK-MEL-5 melanoma 23.9% | UACC-62 melanoma 86.3% | SK-MEL-28 melanoma 71.5% | SK-MEL-2 melanoma 59.9% | EKVX NSCLC 44.1% | SN12C renal 50.7% | UO-31 renal 41.6% | TK-10 renal 65.4% | ACHN renal 48.3% | CAKI-1 renal 40.9% | A498 renal 65.6% | CCRF-CEM leukemia 69.4%
active: HT29 colon 3.28% | LOX IMVI melanoma -17.6% | MOLT-4 leukemia 4.31%

COc1cncc(-c2ccc3ncnc(N4CCc5ccc(Cl)cc54)c3c2)c1
active: PC-3 prostate 6.75% | SK-MEL-5 melanoma -16.7% | LOX IMVI melanoma 6.64% | EKVX NSCLC -29.3% | UO-31 renal 1.93% | TK-10 renal 8.96% | CAKI-1 renal 8.52% | CCRF-CEM leukemia -1.98% | MOLT-4 leukemia 4.34%
inactive: HCT-15 colon 11.9% | HT29 colon 31.4% | SNB-75 CNS 24.3% | SNB-19 CNS 35.9% | U251 CNS 51% | UACC-62 melanoma 16.3% | SK-MEL-28 melanoma 48.6% | SK-MEL-2 melanoma 30.6% | SN12C renal 20.3% | ACHN renal 10.5% | A498 renal 33.2%
